From PubChem BioAssay AID1159580 (chemical genetic matrix, 2015)
In all, about 5,500 compounds went through this assay and about 2,000 (36%) were called active. Another 18% or so got no clear call; they are omitted. Rule as the data show it: active = normalized growth mostly below about 0.91 (no sharp cut-off); inconclusive = no clear call, values can overlap the other calls; inactive = mostly above about 0.92. This is one part of the list.

Assay: chemical genetic growth profiling, strain panel (AID 1159580);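 also: tested at 20 µM; growth read once vehicle control cultures reached saturation at 30 °C; 1 = growth at the plate median or of vehicle wells; lower values mean less growth of the strain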
Conditions: S. cerevisiae deletion strains, growth OD

Measured: normalized growth

C=C1CC2C3C=C(C)C4=CC(=O)CC[C@]4(C)C3CC[C@]2(C)[C@@]1(OC(C)=O)C(C)=O (stereo partly drawn)
inactive: locus YHR030C, strain SLT2, active compounds read low 0.955 | locus YHR079C, strain IRE1, active compounds read low 0.933 | locus YJL095W, strain BCK1, active compounds read low 0.955 | locus YJR066W, strain TOR1, active compounds read low 0.922 | locus YLR113W, strain HOG1, active compounds read low 0.92 | locus YNL183C, strain NPR1, active compounds read low 0.876 | locus YOR231W, strain MKK1, active compounds read low 0.955 | locus YPL256C, strain CLN2, active compounds read low 0.916
